Laboratory results reported in PubChem BioAssay (NCI).
About 79,000 compounds went through this panel and 15% of them were active in at least one assay; those are over-represented in the sample as a whole. Calls of active or inactive are those of the source. Cut-off read from the data, not from the text of the source: active = growth inhibition above about 70%; inactive = the rest.

What was measured:
[1] = NCI Yeast Anticancer Drug Screen. Data for the rad52 strain (AID 147);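 note: 0% = growth of vehicle-treated control cultures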; conditions: S. cerevisiae rad52 mutant growth inhibition, active compounds read high
In short: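 Screen used a yeast mutant impaired in DNA repair. After compound exposure, growth was measured. Values reflect inhibition compared with vehicle-treated cells.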

[2] = NCI Yeast Anticancer Drug Screen. Data for the wt1 strain (AID 149);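 note: 0% = growth of vehicle-treated wt1 cultures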; conditions: S. cerevisiae wt1 strain (SPY 50644) growth inhibition, active compounds read high
In short: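 Using yeast strain wt1, compound-induced growth inhibition was determined against vehicle-treated cultures.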

[3] = NCI Yeast Anticancer Drug Screen. Data for the rad50EPP+ strain (AID 151);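 note: 0% = growth of vehicle-treated control cultures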; conditions: S. cerevisiae rad50 mutant strain, active compounds read high
In short: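 Exposing the rad50EPP+ strain to each compound, growth was compared with vehicle-only cultures to give inhibition.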

[4] = NCI Yeast Anticancer Drug Screen. Data for the mgt1 strain (AID 153); conditions: S. cerevisiae mgt1 mutant growth inhibition, active compounds read high
In short: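 Genetically defined yeast (mgt1) treated with compound; inhibition of growth expressed against vehicle-treated controls.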

[5] = NCI Yeast Anticancer Drug Screen. Data for the rad50 strain (AID 155);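 note: 0% = growth of vehicle-only cultures of the same strain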; conditions: S. cerevisiae rad50 strain growth inhibition, active compounds read high
In short: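 Relative growth inhibition (compound vs vehicle) was measured in yeast with a defined repair-gene alteration.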

[6] = NCI Yeast Anticancer Drug Screen. Data for the mec2-1 strain (AID 157); conditions: S. cerevisiae mec2-1 strain, active compounds read high
In short: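 Readout is yeast growth inhibition, normalised to vehicle-treated controls, in the mec2-1 strain exposed to compound.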

[7] = NCI Yeast Anticancer Drug Screen. Data for the rad14 strain (AID 159);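 note: 0% = growth of vehicle-treated control cultures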; conditions: S. cerevisiae rad14 strain growth inhibition, active compounds read high
In short: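 Screen for anticancer potential: a yeast strain altered in DNA damage repair is grown with compound, and reduced growth is quantified against vehicle controls.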

[8] = at 5.0 µM (retest, dose inferred, filed as 0.5)
[9] = at 50.0 µM (retest, dose inferred, filed as 5.0)

Measured: growth inhibition

COc1ccc(N=CN(C)C)c(C)c1
inactive: [1]; at 1.2 µM -24% | [1]; at 3.7 µM -26% | [1]; at 11.0 µM 0% | [2]; at 1.2 µM -29% | [2]; at 3.7 µM -29% | [2]; at 11.0 µM -32% | [2]; at 33.0 µM 61% | [3]; at 1.2 µM -9% | [3]; at 3.7 µM -62% | [3]; at 11.0 µM -62% | [3]; at 33.0 µM -34% | [4]; at 1.2 µM -40% | [4]; at 3.7 µM -51% | [4]; at 11.0 µM -43% | [5]; at 1.2 µM -1% | [5]; at 3.7 µM 1% | [5]; [8] 50% | [5]; at 11.0 µM -19% | [6]; at 1.2 µM -44% | [6]; at 3.7 µM -70% | [6]; [8] 46% | [6]; at 11.0 µM -43% | [7]; at 1.2 µM -63% | [7]; at 3.7 µM -54% | [7]; at 11.0 µM -43%
active: [1]; at 33.0 µM 83% | [1]; at 100.0 µM 94% | [2]; at 100.0 µM 95% | [3]; at 100.0 µM 71% | [4]; at 33.0 µM 93% | [4]; at 100.0 µM 95% | [5]; at 33.0 µM 86% | [5]; [9] 78% | [5]; at 50.0 µM 91.5% | [5]; at 100.0 µM 95% | [6]; at 33.0 µM 85% | [6]; [9] 76% | [6]; at 50.0 µM 94% | [6]; at 100.0 µM 96% | [7]; at 33.0 µM 92% | [7]; at 100.0 µM 95%
